In experiment [1] the target is Acetylcholinesterase (Homo sapiens) (UniProt P22303). The experiment in a line: Acetylcholinesterase (AChE) small molecule antagonists: colormetric cell-based qHTS assay (AID 1347395; calls by dose curve; also: nearly all actives have a fitted effect of over 30% in size). In short, it runs like this:
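After overnight attachment at 37 C, SH-SY5Y cells get 30 min compound exposure; detection cocktail (acetylthiocholine, DTNB) then incubates 90 min at 37 C, and absorbance reflects AChE-generated thiocholine.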

The target is the same in experiment [2]. In words: Acetylcholinesterase (AChE) small molecule antagonists: enzyme-based qHTS assay (AID 1347397; calls by dose curve; also: nearly all actives have a fitted effect of over 55% in size). To be noted: Potency: AChE enzyme activity inhibition. The method in brief: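 Recombinant human AChE, dispensed at 50 mU/mL, was preincubated with Tox21 10K compounds or DMSO vehicle for 30 min at room temperature. DTNB plus acetylthiocholine was then added, and thiocholine was measured colorimetrically after a further 10 min.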

The target is the same in experiment [3]. The experiment in a line: Acetylcholinesterase (AChE) small molecule antagonists: fluorescence cell-based qHTS assay (AID 1347398; calls by dose curve; also: nearly all actives have a fitted effect of over 50% in size). To be noted: Potency: AChE activity. The method in brief:
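Human SH-SY5Y cells were plated overnight at 37 C, exposed to compound for 30 min at 37 C, 5% CO2, then given acetylthiocholine plus Thiolite Green for 40 min at room temperature; thiocholine fluorescence (Ex/Em 490/520 nm) reports endogenous AChE activity.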

Experiment [4] has the same target. In words: Acetylcholinesterase (AChE) small molecule antagonists: enzyme-based qHTS assay with human liver microsomes (AID 1347399; calls by dose curve; also: nearly all actives have a fitted effect of over 60% in size). To be noted: Potency: qHTS inhibition. The method in brief:
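Recombinant human AChE (50 mU/mL in the enzyme mix) and human liver microsomes (0.25 mg/mL final) were preincubated with compound and NADPH (0.25 mg/mL final) for 30 min at 37 C. Acetylthiocholine/DTNB was then added; thiocholine was read colorimetrically after 10 min at room temperature.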

Experiment [5] addresses Cytochrome P450 2D6 (Homo sapiens) (UniProt P10635). The experiment in a line: Cytochrome P450 Family 2 Subfamily D Member 6 (CYP2D6) small molecule antagonists: luciferase reporter qHTS assay (AID 1671196). Also: nearly all actives have a fitted effect of over 50% in size. Also: potency is read from the fitted curve at half-maximal effect. The method in brief: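 P450-Glo format: CYP2D6 converts a proluciferin substrate to luciferin in an NADPH-driven reaction lasting 1 h at room temperature. Light output, proportional to CYP2D6 activity, reflects interference by test chemicals.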

Experiment [6] addresses Cytochrome P450 2C19 (Homo sapiens) (UniProt P33261). The experiment in a line: Cytochrome P450 Family 2 Subfamily C Member 19 (CYP2C19) small molecule antagonists: luciferase reporter qHTS assay (AID 1671197). Also: nearly all actives have a fitted effect of over 65% in size. Also: potency is read from the fitted curve at half-maximal effect. In short, it runs like this:
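P450-Glo CYP2C19 system: enzyme-substrate mix with compound 10 min at room temperature, then NADPH regeneration solution, 1 h at 37C. Proluciferin-to-luciferin conversion detected by luminescence after 20 min with detection reagent; ketoconazole as positive control.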

The target in experiment [7] is Cytochrome P450 2C9 (Homo sapiens) (UniProt P11712). In words: Cytochrome P450 Family 2 Subfamily C Member 9 (CYP2C9) small molecule antagonists: luciferase reporter qHTS assay (AID 1671198). Also: nearly all actives have a fitted effect of over 50% in size. Also: potency is read from the fitted curve at half-maximal effect. The method in brief:
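CYP2C9 activity was measured with a P450-Glo proluciferin substrate. Enzyme–substrate mix was held with compound for 10 min at room temperature, then NADPH regeneration solution was added for 1 h at 37C. Luciferin product was read as luminescence.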

Experiment [8] has as its target Voltage-gated inwardly rectifying potassium channel KCNH2 (Homo sapiens) (UniProt Q12809). The experiment in a line: Human Ether-a-go-go-Related Gene (hERG) channel small molecule antagonists: fluorescence cell-based qHTS assay (AID 1671200).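 Also: hERG-expressing U2OS cells given a thallium stimulus after FluxOR II dye loading; series mostly up to about 77 µM; nearly all actives have a fitted effect of over 50% in size.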 In short, it runs like this: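 In this thallium-flux screen, overnight-cultured U2OS cells bearing the channel are dye-loaded in darkness for an hour, rested 10 min at room temperature, and then monitored kinetically at 480/540 nm for two minutes post-stimulus.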

Experiment [9] has as its target Cytochrome P450 3A4 (Homo sapiens) (UniProt P08684). The experiment in a line: Cytochrome P450 Family 3 Subfamily A Member 4 (CYP3A4) small molecule antagonists: luciferase reporter qHTS assay (AID 1671201). Also: nearly all actives have a fitted effect of over 50% in size. Also: potency is read from the fitted curve at half-maximal effect. The method in brief:
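CYP3A4 activity was followed with a P450-Glo proluciferin substrate. Test compounds in DMSO were preincubated 10 min; NADPH regeneration then ran 1 h, and light output was read 20 min after detection reagent.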

For experiment [10], the target named is Cytochrome P450 1A2 (Homo sapiens) (UniProt P05177). The experiment in a line: Cytochrome P450 Family 1 Subfamily A Member 2 (CYP1A2) small molecule antagonists: luciferase reporter qHTS assay (AID 1671199). Also: nearly all actives have a fitted effect of over 50% in size. Also: potency is read from the fitted curve at half-maximal effect. The method in brief:
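Inhibition of CYP1A2 conversion of proluciferin to luciferin, detected by luminescence. Reaction run 1 h at room temperature with NADPH regeneration after brief compound preincubation.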

Each structure is given as a SMILES string. Where “and” joins values, the source holds several entries; their conditions need not be identical. Identical values can stand only once. Results filed as inconclusive are left out. Calls of active or inactive are those of the source. Unless noted, calls follow the shape of the dose curve; as a rule, active = well fitted curve in the direction sought with a large enough effect in the repeat runs; inconclusive = weak or mixed curves; inactive = no such curve, though single readings can be large; an effect the other way counts as inactive or inconclusive.

Voltage-gated inwardly rectifying potassium channel KCNH2 (Homo sapiens), sequence (Q12809 whole entry, looked up): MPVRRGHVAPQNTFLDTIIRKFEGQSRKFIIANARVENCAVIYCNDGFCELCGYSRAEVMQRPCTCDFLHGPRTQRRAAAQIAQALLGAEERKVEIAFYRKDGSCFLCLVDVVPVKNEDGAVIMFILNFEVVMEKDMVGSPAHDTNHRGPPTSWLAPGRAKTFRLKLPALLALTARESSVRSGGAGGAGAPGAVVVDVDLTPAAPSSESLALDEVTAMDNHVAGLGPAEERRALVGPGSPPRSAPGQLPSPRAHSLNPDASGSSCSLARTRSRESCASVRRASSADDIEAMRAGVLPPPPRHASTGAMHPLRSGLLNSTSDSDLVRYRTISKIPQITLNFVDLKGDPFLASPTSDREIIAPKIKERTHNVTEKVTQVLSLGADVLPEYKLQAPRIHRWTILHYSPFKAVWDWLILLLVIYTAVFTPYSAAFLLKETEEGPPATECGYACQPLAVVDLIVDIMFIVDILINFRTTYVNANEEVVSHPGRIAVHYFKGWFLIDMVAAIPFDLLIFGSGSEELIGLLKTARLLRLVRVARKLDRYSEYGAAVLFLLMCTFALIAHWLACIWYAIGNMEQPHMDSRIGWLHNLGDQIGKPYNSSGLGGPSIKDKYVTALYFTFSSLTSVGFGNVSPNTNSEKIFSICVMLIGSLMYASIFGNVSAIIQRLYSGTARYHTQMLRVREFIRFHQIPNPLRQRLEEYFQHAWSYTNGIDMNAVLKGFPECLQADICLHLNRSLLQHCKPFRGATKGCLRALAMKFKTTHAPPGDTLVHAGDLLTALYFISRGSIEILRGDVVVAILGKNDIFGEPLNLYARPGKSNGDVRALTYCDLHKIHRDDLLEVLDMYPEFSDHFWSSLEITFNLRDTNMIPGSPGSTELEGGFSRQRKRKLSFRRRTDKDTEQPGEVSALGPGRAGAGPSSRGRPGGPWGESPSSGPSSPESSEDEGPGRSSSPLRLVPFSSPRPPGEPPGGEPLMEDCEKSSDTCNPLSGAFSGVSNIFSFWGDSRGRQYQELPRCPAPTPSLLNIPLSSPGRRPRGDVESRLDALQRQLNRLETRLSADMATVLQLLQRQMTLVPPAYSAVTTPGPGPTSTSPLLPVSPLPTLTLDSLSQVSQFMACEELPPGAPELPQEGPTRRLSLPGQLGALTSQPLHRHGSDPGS
Cytochrome P450 1A2 (Homo sapiens), sequence (P05177 whole entry, looked up): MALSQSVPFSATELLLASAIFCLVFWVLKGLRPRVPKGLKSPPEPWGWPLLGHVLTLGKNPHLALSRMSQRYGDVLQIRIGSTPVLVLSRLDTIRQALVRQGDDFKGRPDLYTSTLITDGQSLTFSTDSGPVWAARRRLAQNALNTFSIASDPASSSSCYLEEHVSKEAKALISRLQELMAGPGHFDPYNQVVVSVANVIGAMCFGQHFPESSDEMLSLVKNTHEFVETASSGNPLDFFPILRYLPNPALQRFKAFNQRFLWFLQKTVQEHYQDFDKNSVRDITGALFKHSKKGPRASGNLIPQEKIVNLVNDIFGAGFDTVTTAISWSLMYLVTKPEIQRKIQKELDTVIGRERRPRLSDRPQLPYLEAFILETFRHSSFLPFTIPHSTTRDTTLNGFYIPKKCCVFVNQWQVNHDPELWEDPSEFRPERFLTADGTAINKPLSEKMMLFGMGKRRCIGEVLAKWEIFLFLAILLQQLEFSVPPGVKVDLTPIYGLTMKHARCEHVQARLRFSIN
Acetylcholinesterase (Homo sapiens), sequence (P22303 whole entry, looked up): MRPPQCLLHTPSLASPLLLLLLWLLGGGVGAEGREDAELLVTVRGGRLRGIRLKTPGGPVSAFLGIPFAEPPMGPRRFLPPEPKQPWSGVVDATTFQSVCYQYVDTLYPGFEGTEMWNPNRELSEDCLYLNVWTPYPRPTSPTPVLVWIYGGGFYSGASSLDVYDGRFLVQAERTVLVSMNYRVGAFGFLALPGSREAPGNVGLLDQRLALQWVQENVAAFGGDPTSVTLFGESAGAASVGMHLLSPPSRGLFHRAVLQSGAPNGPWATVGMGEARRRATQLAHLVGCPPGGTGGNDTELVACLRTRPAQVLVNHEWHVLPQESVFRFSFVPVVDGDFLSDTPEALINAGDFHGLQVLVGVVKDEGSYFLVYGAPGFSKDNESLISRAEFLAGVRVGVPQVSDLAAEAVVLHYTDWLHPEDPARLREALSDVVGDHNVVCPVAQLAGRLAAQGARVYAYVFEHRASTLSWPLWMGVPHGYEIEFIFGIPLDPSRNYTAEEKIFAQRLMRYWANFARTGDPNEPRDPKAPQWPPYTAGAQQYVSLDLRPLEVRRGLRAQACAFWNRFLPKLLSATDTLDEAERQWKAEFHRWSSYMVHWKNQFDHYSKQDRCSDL
Cytochrome P450 2D6 (Homo sapiens), sequence (P10635 whole entry, looked up): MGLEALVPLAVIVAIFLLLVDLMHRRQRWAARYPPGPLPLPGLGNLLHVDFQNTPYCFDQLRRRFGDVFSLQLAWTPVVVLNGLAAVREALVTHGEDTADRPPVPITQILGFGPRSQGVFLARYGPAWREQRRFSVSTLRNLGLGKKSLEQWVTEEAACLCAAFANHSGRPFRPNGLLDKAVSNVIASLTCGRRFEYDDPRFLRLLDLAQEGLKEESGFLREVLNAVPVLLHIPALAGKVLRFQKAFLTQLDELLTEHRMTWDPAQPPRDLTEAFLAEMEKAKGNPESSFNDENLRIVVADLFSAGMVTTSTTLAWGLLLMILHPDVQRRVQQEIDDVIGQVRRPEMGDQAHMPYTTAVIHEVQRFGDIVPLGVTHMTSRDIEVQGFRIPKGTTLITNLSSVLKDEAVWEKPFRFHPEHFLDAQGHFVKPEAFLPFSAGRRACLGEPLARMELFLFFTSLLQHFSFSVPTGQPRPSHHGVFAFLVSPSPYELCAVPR
Cytochrome P450 2C19 (Homo sapiens), sequence (P33261 whole entry, looked up): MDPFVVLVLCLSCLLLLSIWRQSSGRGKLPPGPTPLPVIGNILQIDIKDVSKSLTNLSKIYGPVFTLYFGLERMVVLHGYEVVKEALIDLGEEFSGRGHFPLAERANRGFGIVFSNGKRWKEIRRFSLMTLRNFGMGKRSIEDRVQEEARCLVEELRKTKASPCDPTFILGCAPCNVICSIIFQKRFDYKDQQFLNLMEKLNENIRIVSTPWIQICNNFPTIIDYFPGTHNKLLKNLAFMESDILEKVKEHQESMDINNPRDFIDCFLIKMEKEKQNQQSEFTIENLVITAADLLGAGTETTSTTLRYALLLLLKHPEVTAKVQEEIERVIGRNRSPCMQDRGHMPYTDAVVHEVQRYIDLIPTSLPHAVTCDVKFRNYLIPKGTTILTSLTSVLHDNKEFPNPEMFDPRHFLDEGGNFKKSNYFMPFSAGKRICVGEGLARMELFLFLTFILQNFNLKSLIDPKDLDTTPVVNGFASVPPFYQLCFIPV
Cytochrome P450 2C9 (Homo sapiens), sequence (P11712 whole entry, looked up): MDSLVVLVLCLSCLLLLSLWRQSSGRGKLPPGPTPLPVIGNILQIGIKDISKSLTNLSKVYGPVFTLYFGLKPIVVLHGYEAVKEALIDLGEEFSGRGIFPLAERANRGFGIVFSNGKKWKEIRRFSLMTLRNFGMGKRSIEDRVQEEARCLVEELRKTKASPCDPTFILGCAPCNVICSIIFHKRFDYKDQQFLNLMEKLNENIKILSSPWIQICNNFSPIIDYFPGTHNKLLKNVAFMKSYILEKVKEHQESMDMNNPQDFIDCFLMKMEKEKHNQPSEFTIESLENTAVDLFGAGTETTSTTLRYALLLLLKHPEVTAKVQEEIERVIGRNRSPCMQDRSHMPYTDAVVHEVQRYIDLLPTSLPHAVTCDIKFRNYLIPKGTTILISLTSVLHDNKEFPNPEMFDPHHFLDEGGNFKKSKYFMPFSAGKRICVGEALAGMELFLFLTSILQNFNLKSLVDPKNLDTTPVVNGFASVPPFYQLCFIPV
Cytochrome P450 3A4 (Homo sapiens), sequence (P08684 whole entry, looked up): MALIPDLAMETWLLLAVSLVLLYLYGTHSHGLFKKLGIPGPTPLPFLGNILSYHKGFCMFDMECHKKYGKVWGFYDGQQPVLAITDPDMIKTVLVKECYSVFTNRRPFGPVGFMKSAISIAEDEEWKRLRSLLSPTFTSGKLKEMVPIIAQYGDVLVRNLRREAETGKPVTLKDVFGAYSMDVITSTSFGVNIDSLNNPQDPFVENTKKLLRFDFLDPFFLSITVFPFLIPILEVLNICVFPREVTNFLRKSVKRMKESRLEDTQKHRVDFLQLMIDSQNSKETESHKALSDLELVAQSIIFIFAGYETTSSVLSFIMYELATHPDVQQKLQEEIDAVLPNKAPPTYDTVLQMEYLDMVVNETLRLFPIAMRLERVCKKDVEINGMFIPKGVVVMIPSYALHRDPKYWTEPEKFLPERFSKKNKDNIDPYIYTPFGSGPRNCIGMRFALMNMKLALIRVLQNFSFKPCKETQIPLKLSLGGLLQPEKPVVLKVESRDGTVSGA

For `O=NN1CCCCCC1`, the Potency result in [1], in experiment [2], in experiment [3], in experiment [4], in experiment [5] and in experiment [6] was “inactive” in each case. Moreover, the Potency entry in [7], in experiment [8] and in experiment [9] was “inactive” each time.

For `[O-][Cl+]O`, the Potency entry in experiment [1], in experiment [2], in [3], in [4], in [5] and in [6] was “inactive” in each case. Further, the Potency result in [7], in [10], in experiment [8] and in experiment [9] was “inactive” throughout.

For the compound `CCCCN=C=O`, the Potency entry in experiment [1], in [2], in [3], in [4], in experiment [5] and in experiment [7] was “inactive” in each case. Besides, the Potency entry in experiment [8] and in experiment [9] was “inactive” in each case. Also, the Potency in experiment [6] is 35.2 µM (active).

On to `N#C/C(N)=C(/N)C#N`, for which the Potency entry in experiment [1], in [2], in experiment [3], in experiment [4], in [5] and in [8] was “inactive” each time. Moreover, the Potency in experiment [6] was 30.8 µM (active); in experiment [10], 21.8 µM (active).

In the case of `NC(=O)CI`, the Potency entry in [1], in experiment [2], in experiment [3], in [4], in experiment [8] and in experiment [9] was “inactive” each time. For the same compound, the Potency is 63.8 µM (active) in [5], 80.4 µM (active) in [6], 63.8 µM (active) in [7] and 35.9 µM (active) in experiment [10].

Turning to `Cc1ccc(-c2c(Cl)nc(C#N)n2S(=O)(=O)N(C)C)cc1`, the Potency entry in experiment [1], in experiment [2], in experiment [3], in experiment [4], in experiment [5] and in experiment [8] was “inactive” in each case. The Potency result in [9] was “inactive”. The Potency in [6] is 79.6 µM (active); in experiment [7], 11.2 µM (active); in experiment [10] it was 22.4 µM (active).

For the compound `BrCCCCBr`, the Potency result in experiment [1], in experiment [2], in experiment [3], in [4], in [5] and in experiment [6] was “inactive” in each case. Further, the Potency result in experiment [7], in experiment [8] and in [9] was “inactive” throughout.

As for `COC1=CC(=O)O[C@@H](CCc2ccccc2)C1`, the Potency result in [1], in [2], in experiment [3], in experiment [4], in experiment [5] and in [8] was “inactive” in each case. The Potency entry in experiment [9] is “inactive”. For the same compound, the Potency was 5.87 µM (active) in [6] and 33 µM (active) in experiment [7].

`ClCC(Br)CBr` (centres undefined): the Potency result in [1], in [2], in experiment [3], in experiment [4], in [5] and in experiment [6] was “inactive” throughout. Further, the Potency entry in experiment [7], in experiment [8] and in [9] was “inactive” each time.

In the case of `CCCCC(CC)COP(=O)(Oc1ccccc1)Oc1ccccc1` (centres undefined), the Potency entry in experiment [1], in [2], in [3], in experiment [4] and in experiment [5] was “inactive” each time. The Potency in experiment [6] is 2.83 µM (active); in [7], 3.99 µM (active); in experiment [10], 25.2 µM (active); in experiment [9], 5.64 µM (active).

For the compound `Cc1c(F)c(F)c(COC(=O)C2C(/C=C(\Cl)C(F)(F)F)C2(C)C)c(F)c1F` (centres undefined), the Potency result in experiment [1], in experiment [2], in experiment [3], in experiment [4], in experiment [5] and in [9] was “inactive” in each case. The Potency in experiment [6] was 35.6 µM (active); in experiment [7], 22.4 µM (active).

Regarding `C[N+](C)(C)CCCl`, the Potency result in experiment [1], in experiment [2], in experiment [3], in experiment [4], in experiment [5] and in [6] was “inactive” each time. The Potency result in experiment [7], in experiment [10], in [8] and in [9] was “inactive” in each case.

As to `C=CC(=O)OCCCCO`, the Potency entry in [1], in experiment [2], in experiment [3], in [4], in [5] and in experiment [6] was “inactive” in each case. Moreover, the Potency entry in experiment [7], in experiment [8] and in [9] was “inactive” each time.

With `CC(=O)[C@H]1CC[C@H]2[C@@H]3CC[C@H]4C[C@](C)(O)CC[C@]4(C)[C@H]3CC[C@]12C`, the Potency entry in experiment [1], in [2], in experiment [3], in [4], in experiment [5] and in experiment [6] was “inactive” throughout. The Potency entry in experiment [7], in experiment [8] and in [9] was “inactive” in each case.

`O=C(NC(=O)c1c(F)cccc1F)Nc1ccc(OC(F)(F)C(F)OC(F)(F)F)c(Cl)c1` (centres undefined): the Potency entry in experiment [1], in experiment [2], in [3], in experiment [4], in experiment [5] and in experiment [6] was “inactive” throughout. Also, the Potency result in experiment [8] and in experiment [9] was “inactive” in each case. For the same compound, the Potency in experiment [7] is 19.5 µM (active).

Regarding `Cc1ccc2ccccc2c1`, the Potency entry in experiment [1], in [2], in [3], in [4], in [5] and in experiment [6] was “inactive” each time. In addition, the Potency entry in experiment [7], in experiment [8] and in experiment [9] was “inactive” in each case.

In the case of `Brc1ccc(Oc2ccccc2)cc1`, the Potency result in experiment [1], in experiment [2], in [3], in experiment [4], in experiment [5] and in [8] was “inactive” throughout. Moreover, the Potency result in experiment [9] is “inactive”. Further, the Potency in experiment [6] is 81.7 µM (active) and 31.7 µM (active); in experiment [10], 25.2 µM (active).

As to `C=CCCl`, the Potency entry in experiment [1], in experiment [2], in experiment [3], in experiment [4], in [5] and in experiment [6] was “inactive” in each case. Also, the Potency result in [7], in experiment [8] and in [9] was “inactive” each time.

For the compound `O=C(C(Cl)(Cl)Cl)C(Cl)(Cl)Cl`, the Potency result in experiment [1], in experiment [2], in experiment [3], in [4], in experiment [6] and in experiment [7] was “inactive” each time. The Potency result in [8] and in [9] was “inactive” each time. In addition, in experiment [5], the Potency is 36.3 µM (active).

Take `C=CCOC(C)=O`: the Potency entry in [1], in experiment [2], in experiment [3], in [4], in experiment [5] and in experiment [8] was “inactive” throughout. In addition, in [9], the Potency result is “inactive”. In addition, the Potency was 70 µM (active) in experiment [6] and 55.6 µM (active) in experiment [7].

Turning to `Cl/C=C\Cl`, the Potency result in [1], in [2], in experiment [3], in experiment [4], in experiment [5] and in [6] was “inactive” throughout. The Potency result in experiment [7], in experiment [10], in [8] and in experiment [9] was “inactive” each time.

For the compound `CC1Sc2c(C(=O)O)c(=O)c3cc(F)c(N4CCNCC4)cc3n21` (centres undefined), the Potency entry in experiment [1], in [2], in experiment [3], in experiment [4], in [5] and in experiment [6] was “inactive” each time. The Potency entry in experiment [10], in [8] and in experiment [9] was “inactive” in each case.

Take `O=C(O)COc1ccc(Cl)cc1`: the Potency entry in experiment [1], in [2], in experiment [3], in experiment [4], in [5] and in [6] was “inactive” in each case. For the same compound, the Potency result in experiment [7], in [8] and in experiment [9] was “inactive” in each case.

`O=C(OC1CCCCC1)c1ccccc1C(=O)OC1CCCCC1`: the Potency entry in experiment [1], in [2], in experiment [3], in [4] and in experiment [5] was “inactive” in each case. Besides, the Potency in [6] was 33.4 µM (active); in experiment [7], 26.5 µM (active); in experiment [10], 37.5 µM (active); in [9] it was 11.9 µM (active).

Source of the values: PubChem BioAssay (Tox21).
